Screening results (PubChem)
Shown are actives, neighbours in structure and some others; about 2.6% of the full set was active somewhere.
GLP-1R agonist: agonists of human GLP-1 receptor; P43220; HEK293 GLP-1R CRE-luciferase, luminescence, 4-6 h; cells express a hypersensitive GLP-1R form; Potency, µM (series often up to 45.6 µM), for inactives: top-dose activation, usual class: activators; 0.007% of 380,000 active; AID 624172; also: % of control where 0% means no effect
Target sequence (P43220 whole entry, looked up): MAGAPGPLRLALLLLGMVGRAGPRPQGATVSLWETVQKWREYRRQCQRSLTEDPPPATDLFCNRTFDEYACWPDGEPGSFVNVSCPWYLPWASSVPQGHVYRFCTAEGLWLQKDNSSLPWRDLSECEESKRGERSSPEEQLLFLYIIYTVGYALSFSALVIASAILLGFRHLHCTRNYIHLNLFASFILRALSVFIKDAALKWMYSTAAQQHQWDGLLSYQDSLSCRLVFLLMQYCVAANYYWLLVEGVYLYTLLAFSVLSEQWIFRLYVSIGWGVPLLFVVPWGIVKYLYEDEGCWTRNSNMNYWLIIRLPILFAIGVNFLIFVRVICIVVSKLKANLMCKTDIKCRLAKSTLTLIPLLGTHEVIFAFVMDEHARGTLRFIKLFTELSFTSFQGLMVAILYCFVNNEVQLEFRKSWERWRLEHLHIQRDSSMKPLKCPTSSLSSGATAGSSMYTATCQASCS
GLP1R inv ag: inverse agonists of human GLP-1 receptor; Potency, µM (top dose mostly 38.3 µM), for inactives: at the highest dose activity change, negative = inhibition, actives largely listed as inhibitors; 1.6% of 410,000 active; HEK293 GLP-1R CRE-luciferase, luminescence, 24 h; GLP-1R form is constitutively active; AID 624417; also: % is scaled to controls: 0 for no effect and ±100 for the full control effect; nearly all actives have a fitted effect of over 55% in size
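Stable HEK293 clone (constitutively active GLP-1R + cAMP-response luciferase); 200 cells/uL plated, 12 h pre-culture, compound 24 hr, 37 deg C/5% CO2; detection reagent 12 min RT; luminescence.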
BRCA1 expr up: increases BRCA1 expression | 1.1% of 380,000 active | MCF7-BRCA1-FFLuc reporter, luminescence, 48 h; response scale: scaled: vehicle 0%, 10 µM genistein 100% | Potency, µM (series often up to 46.1 µM), without a hit: at the top dose activation, usual class: activators | AID 624202; also: nearly all actives have a fitted effect of over 80% in size
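48 h compound treatment of MCF7-BRCA1-FFLuc cells (phenol-red free MEM, 37 °C), then 15 min with luciferase substrate and luminescence imaging.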
HEK293 tox: cytotoxicity in counter-screen for GLP-1R inverse agonists. AID 624418. 0.13% of 410,000 active. HEK293 cAMP-luciferase reporter cells, luminescence, 24 h. Potency, µM (titrated, usually from 38.3 µM), for inactives: top-dose activity change, negative = inhibition, actives largely listed as inhibitors;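 also: loss of luciferase light is scored as toxicity; % is scaled to controls: 0 for no effect and ±100 for the full control effect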
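Cells in DMEM/10% Nu serum/1% pen-strep, 1536-well format. Pre-incubated 12 h, dosed with 23 nL compound, incubated a further 24 h. Luciferase detection, 12 min at room temp, luminescence.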
Numbers without * were called inactive; [ ] = dose if it differs, or a comment. Calls follow the shape of the dose curve; as a rule, active = well fitted curve in the direction sought with a large enough effect; inconclusive = small, poorly fitted or top-dose-only effect, or another doubt; inactive = no such curve, though single readings can be large; an effect the other way counts as inactive or inconclusive. Potency is read from the fitted curve at half-maximal effect.

For Cc1ccc(C(CNS(=O)(=O)c2ccc(C)cc2)N2CCN(C)CC2)cc1 (stereo not drawn) the results were GLP-1R agonist 6%, GLP1R inv ag inconclusive, BRCA1 expr up 2% and HEK293 tox 3%.
Screening Fc1ccc(Nc2nc(SCc3cccc(Cl)c3)nc3ccccc23)cc1 returned GLP1R inv ag 11µM* and HEK293 tox -14%.
`Cc1ccc(C(C)NC(=O)c2c(-c3ccccc3)noc2C)cc1C` (stereo not drawn) gave GLP-1R agonist 1%, GLP1R inv ag 7.9µM*, BRCA1 expr up -14% and HEK293 tox 1%.
Screening CCOC(=O)C1CCN(CC(C)(C)NS(=O)(=O)c2ccc(C)cc2)CC1 returned GLP-1R agonist 3%, GLP1R inv ag inconclusive, BRCA1 expr up 0% and HEK293 tox -17%.
Screening COCCn1c(-c2ccc(OC)cc2)c(-c2ccc(OC)cc2)oc1=O returned GLP-1R agonist 8%, GLP1R inv ag -22%, BRCA1 expr up -11% and HEK293 tox 19%.
For CC1CCn2c(nc3cc(C(=O)NCCc4ccccc4)ccc32)C1 (stereo not drawn) the results were GLP1R inv ag inconclusive and HEK293 tox 4%.
For Cc1ccc(C(c2sc3nc(C)nn3c2O)N2CCN(CCO)CC2)cc1 (stereo not drawn) the results were GLP-1R agonist 6%, GLP1R inv ag 9%, BRCA1 expr up 22% and HEK293 tox -13%.
`Cc1ccc(C)c(N2CCN(S(=O)(=O)c3cccc4cccnc34)CC2)c1` gave GLP-1R agonist 15%, GLP1R inv ag 10µM*, BRCA1 expr up -23% and HEK293 tox 4%.
Screening O=C(c1cnn(-c2ccccc2)c1)c1cc(F)ccc1O returned GLP-1R agonist 8%, GLP1R inv ag 0%, BRCA1 expr up 10µM* and HEK293 tox 29%.
CC(=O)Oc1ccc2ccccc2c1C(NC(=O)Cc1ccccc1)c1ccccc1Cl (stereo not drawn) was read as GLP-1R agonist -14%, GLP1R inv ag 5.6µM*, BRCA1 expr up -65% and HEK293 tox inconclusive.
O=C(C1CCCCC1)N(Cc1cccnc1)c1nc2c(F)cccc2s1 was read as GLP1R inv ag 8.9µM* and HEK293 tox -4%.
Cc1ccc(C)c(N2CCN(S(=O)(=O)c3ccc4c(c3)OCCO4)CC2)c1 was read as GLP-1R agonist -3%, GLP1R inv ag inconclusive, BRCA1 expr up -31% and HEK293 tox 18%.
For COc1cccc(COc2ncnc3sccc23)c1 the results were GLP-1R agonist 12%, GLP1R inv ag -3%[0.307 µM], BRCA1 expr up 1% and HEK293 tox 10%[0.307 µM].
`COc1ccc(Nc2oc(-c3cccs3)nc2C#N)cc1` gave GLP-1R agonist 8%, GLP1R inv ag 75%, BRCA1 expr up 1.4µM* and HEK293 tox 2%.
COc1cc(S(=O)(=O)N2CCOCC2)ccc1NC(=O)COC(=O)CC12CC3CC(CC(C3)C1)C2 was read as GLP-1R agonist 7%, GLP1R inv ag -2%, BRCA1 expr up -49% and HEK293 tox -10%.
`CNc1nc(SCc2ccccc2Cl)nc2c1CCCC2` gave GLP-1R agonist 2%, GLP1R inv ag 10µM*, BRCA1 expr up -42% and HEK293 tox -17%.
For COC(=O)CCCNC(=O)c1ccc2oc(CCCc3ccccc3)nc2c1 the results were GLP-1R agonist 0%, GLP1R inv ag 6%, BRCA1 expr up 48% and HEK293 tox 2%.
For COc1ccc2c3c(n(C(=O)OC(C)(C)C)c2c1)C1CC=C(COC(C)=O)CN1CC3 (stereo not drawn) the results were GLP1R inv ag 1% and HEK293 tox 4%.
For Cc1cc(N2CCN(C)CC2)nc2ccc(NC(=S)NCc3cccs3)cc12 the results were GLP-1R agonist 2%, GLP1R inv ag 1µM*, BRCA1 expr up -27% and HEK293 tox inconclusive.
`Cc1ccc(N2CC(C(=O)Nc3ccc(C)c(S(=O)(=O)N(C)C)c3)CC2=O)cc1` (stereo not drawn) gave GLP-1R agonist 6%, GLP1R inv ag inconclusive, BRCA1 expr up -45% and HEK293 tox 3%.
For CN1CCCC(C)(C(=O)Nc2cccc(Oc3ccccc3)c2)C1 (stereo not drawn) the results were GLP-1R agonist 3%, GLP1R inv ag 13µM*, BRCA1 expr up -2% and HEK293 tox 12%.
`NNC(=O)c1cccc(COc2ccc3c(c2)CCC3)c1` gave GLP-1R agonist -6%, GLP1R inv ag 1.1µM*, BRCA1 expr up inconclusive and HEK293 tox -9%.
`CCOc1ccc(C(=O)Nc2ccc3nc(Nc4cccc(C(F)(F)F)c4)cc(C)c3c2)cc1OCC` gave GLP-1R agonist 0%, GLP1R inv ag -6%, BRCA1 expr up -5% and HEK293 tox 1%.
For CCN(CC(=O)Nc1ccccc1C(F)(F)F)C(=O)c1ccccc1OCc1ccc(F)cc1 the results were GLP-1R agonist -1%, GLP1R inv ag 10µM*, BRCA1 expr up -34% and HEK293 tox -2%.
CCOc1ccc(N(C)S(=O)(=O)c2ccc(C)c(C(=O)N3CCN(Cc4ccc5c(c4)OCO5)CC3)c2)cc1 was read as GLP-1R agonist 0%, GLP1R inv ag 11µM*, BRCA1 expr up -58% and HEK293 tox 3%.
For CC1CCc2c(C(=O)NCC3CCCO3)csc2C1 (stereo not drawn) the results were GLP-1R agonist 0%, GLP1R inv ag 8%, BRCA1 expr up 11µM* and HEK293 tox -1%.
CN(c1ccccc1)S(=O)(=O)c1cc(C(=O)N2CCN(c3ccccn3)CC2)ccc1Cl was read as GLP-1R agonist -13%, GLP1R inv ag 13µM*, BRCA1 expr up -32% and HEK293 tox -24%.
Screening O=C(COC(=O)CNC(=O)c1ccccc1)NC12CC3CC(CC(C3)C1)C2 returned GLP-1R agonist -6%, GLP1R inv ag 6%, BRCA1 expr up -18% and HEK293 tox -5%.
Cc1ccc(Cl)cc1N1CCN(C(=O)CSc2cc(=O)n(C)c3ccccc23)CC1 was read as GLP1R inv ag 10µM* and HEK293 tox -18%.
Screening CC1CCN(c2nc3ccc(C(=O)NC(C)C)cc3s2)CC1 returned GLP1R inv ag 5µM*, BRCA1 expr up -41% and HEK293 tox 6%.
O=C1C(O)=C(O)C(=O)C(O)=C1O was read as GLP-1R agonist 2%.
